Shown are actives, neighbours in structure and some others; about 21% of the full set was active somewhere.
Cycloheximide cs – counter-screen hit for Shiga toxin inhibitors, cycloheximide; max response, %; AID 2314; cell reporter, cycloheximide protein synthesis inhibition counterscreen; hit rate 12% among 300,000; in the data active = max response mostly above about 13%, no sharp cut-off; inactive = mostly below about 14%; note: read at 38.3 µM for the half of the compounds with a filed dose; 0% is about no effect
Pf growth 96h – inhibits malaria parasite growth, 96 h | P. falciparum luciferase reporter growth, 96 h | Potency, µM (top dose mostly 28.7 µM), for inactives: at the highest dose activity change, negative = inhibition, most hits filed as inhibitors | hit rate 6.9% among 320,000 | AID 504834; note: potency is the fitted concentration of half-maximal effect; % is set by controls: 0 for no effect and ±100 for the full control effect
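Luminescence readout: decreased luciferase signal marks inhibited growth of reporter-expressing P. falciparum in infected red cells (2% hematocrit, 0.05% parasitemia final), exposed to compound two generations (96 h, 37 C, 5% CO2).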
HCMV inh – blocks human cytomegalovirus replication. hit rate 4.5% among 410,000. AID 1259415. activity change, negative = inhibition, % at 57.5 µM. HFF cells, HCMV-luciferase reporter, 72 h; active compounds read low; in the data active = activity change below about -60%; inconclusive = no clear call, values can overlap the other calls; inactive = above about -39%; note: % is set by controls: 0 for no effect and ±100 for the full control effect
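Screen run at 2 compound doses on HFFs infected with reporter HCMV, MOI 1 PFU/cell. Luciferase activity from cell lysates at 72 h post infection gave inhibition relative to buffer-only and Salinomycin wells.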
Pf growth 48h – P. falciparum growth inhibition at 48 hours (one generation); P. falciparum luciferase growth in erythrocytes, 48 h; Potency, µM (series often up to 28.7 µM), without a hit: top-dose activity change, negative = inhibition, usual class: inhibitors; hit rate 5.9% among 310,000; AID 504832; note: potency is the fitted concentration of half-maximal effect; % is set by controls: 0 for no effect and ±100 for the full control effect
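Here the parasites carry a stable luciferase gene and grow inside erythrocytes in Albumax-based RPMI medium with compound for one erythrocytic cycle. Activity is scored as loss of luminescent signal.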
HCV inh – HCV inhibition | hit rate 3.4% among 340,000 | Huh7.5.1 HCVcc-Cre infection, luciferase reporter, 44 h | Potency, µM (doses to about 41.8 µM), for inactives: at the top dose activity change, negative = inhibition, usual class: inhibitors; note: potency is the fitted concentration of half-maximal effect; % is set by controls: 0 for no effect and ±100 for the full control effect
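Antiviral activity was scored by luciferase reporter output from cells infected with HCVcc-Cre (~0.5 moi) in presence of compound, 44 h infection period, cells seeded 1,000/well 4 h prior.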
Shiga toxin inh – inhibitors of Shiga toxin in Vero cells | Vero cells, Shiga toxin protein synthesis inhibition reporter | inhibition, % at 38.7 µM | hit rate 9.2% among 290,000; in the data active = inhibition mostly above about 28%, no sharp cut-off; inactive = mostly below about 43%; note: 0% is about no effect
Starred values were filed as active, the others as inactive; ? = inconclusive; · = no result given. Unless noted, calls come from the whole dose curve; as a rule, active = well fitted inhibition curve with a large enough effect; inconclusive = small, poorly fitted or top-dose-only effect, or another doubt; inactive = no such curve, though single readings can be large or run the other way.

SMILES | Cycloheximide cs | Pf growth 96h | HCMV inh | Pf growth 48h | HCV inh | Shiga toxin inh
CN1c2ccccc2C(C)(C)[C@]12C=Cc1cc(O)ccc1O2 | 38.0* | · | ? | ? | 12.6µM* | 57.9
ClC(=C\c1ccccc1)/C=N/N1CCN(c2ccccn2)CC1 | 32.9* | 85.7% | -69.7* | 88.7% | 17.3% | 53.3*
CCOC(=O)c1c(-c2ccccc2)csc1NC(=O)CSc1nc(N)cc(N)n1 | -0.6 | 3.29µM* | -66.6* | 3.5% | 12.6µM* | -3.6
Cc1ccc(S(=O)(=O)NCCc2nnc3ccc(SCC(=O)Nc4ccc(F)cc4F)nn23)cc1 | · | · | 2.5 | · | · | ·
Clc1ccccc1Nc1c2c(nc3ncnn13)CCC2 | -3.4 | 3.29µM* | 31.7 | 11.7µM* | ? | -9.8
Cc1ccc2c(c1)nnn2C1CCN(S(=O)(=O)c2ccc(C(=O)N(C)C)cc2)CC1 | -4.6 | -25.1% | 6.3 | ? | ? | 4.6
Nc1ccccc1NC(=O)c1ccccc1N | 35.5* | 46.4% | 48.3 | 60.0% | 1.9% | 30.4*
Cc1ccc(C(=O)NC=C(Cl)Cl)cc1 | 26.4* | · | 16.6 | 20.3% | 12.2% | 84.0*
Clc1ccc(CSc2nnc(-c3ccccn3)n2Cc2ccco2)cc1Cl | · | · | -20.3 | · | · | ·
Cc1ccc(S(=O)(=O)N2CCN(C(=O)CCC(=O)Nc3ccc(F)cc3F)CC2)cc1 | · | · | -26.6 | · | -3.6% | ·
COc1ccc(S(=O)(=O)N2CCOCC2)cc1NC(=O)CSc1nnc(C2CC2)n1N | -3.0 | -2.1% | 5.5 | 17.1% | 10.0% | -3.6
Cc1cc(C)c2c(n1)nn1c(NCCCn3ccnc3)cc(C)nc21 | -5.3 | ? | · | 10.4% | 3.8% | 3.2
CCc1nnc(NS(=O)(=O)c2ccc(N=Cc3c(C)[nH]n(-c4ccc(C)c(C)c4)c3=O)cc2)s1 | 11.7* | -16.2% | 5.3 | 5.3% | 35.9% | 10.1
CNc1nc(Nc2ccc(Br)cc2)nc(N)c1[N+](=O)[O-] | 23.7* | 56.2% | 44.7 | 62.5% | -5.5% | 50.9*
COc1ccc(-c2cc(C)no2)cc1S(=O)(=O)NCc1ccco1 | · | · | 0.0 | · | · | ·
CSc1nc(-c2ccccc2)cc(C)c1C#N | -2.7 | -24.9% | 26.0 | 21.6% | 10µM* | 2.4
Cc1[nH]n(C(N)=S)c(=O)c1N=Nc1ccc([N+](=O)[O-])cc1Cl | 14.3* | 0.0% | -6.6 | 40.1% | -4.4% | 15.3
COc1ccc(C(CNC(=O)CNC(=O)c2cccc(F)c2)N2CCOCC2)cc1 (stereo unspecified) | · | · | 0.5 | · | · | ·
Cc1cc2cc(CNC(=O)Nc3ccccc3)ccc2[nH]1 | 27.5* | 88.3% | 11.5 | 156.3% | -10.9% | 94.9*
O=C(Nc1ccc2nc3n(c(=O)c2c1)CCCCC3)c1cccc(C(F)(F)F)c1 | · | · | -68.5* | · | · | ·
O=C(Nc1ccc(Cl)cc1)Nc1ccccc1C(=O)O | 23.4* | -20.5% | 11.4 | 130.4% | 10.0% | 35.0
O=C(Cc1c(F)cccc1Cl)Nc1cc(S(=O)(=O)N2CCCCC2)ccc1N1CCOCC1 | -3.8 | ? | -1.0 | 11.7µM* | -14.1% | -15.8
Cc1ccc(SC[C@H](Cc2ccccc2)N2CC[C@@H](NC(=O)OCc3ccccc3)CCC2=O)cc1 | 2.3 | 8.28µM* | · | ? | · | -10.0
CCC1=C(OC(=O)N(CC)CC)N2C(=O)OC(=NCC(=O)OC)[C@]2(Cc2ccccc2)[C@H]2C1=CC[C@H]1C(=O)N(CC(=O)OC)C(=O)[C@H]12 | -4.6 | ? | 7.9 | 11.7µM* | 28.7% | -9.2
CCOc1ccc2nc(N3CCCC(C(=O)NCCc4ccc(Cl)cc4)C3)sc2c1 (stereo unspecified) | · | · | 8.3 | · | · | ·
O=C(/C=C/c1cccc([N+](=O)[O-])c1)NCc1ccccc1 | 6.3 | 23.4% | -8.5 | ? | -7.7% | -9.7
OC(COc1cccc2ccccc12)CN1CCN(c2ccccc2Cl)CC1 (stereo unspecified) | 0.3 | -16.3% | -37.6 | -29.0% | 3.9% | -8.0
CCOc1cc(N2CCOCC2)c(OCC)cc1NC(=O)COC(=O)c1ccc(Cl)nc1 | · | · | 19.2 | · | -13.5% | ·

Assay outcomes deposited in PubChem by National Center for Advancing Translational Sciences (NCATS).
